{"source": "PubChem BioAssay (NCATS)", "note": "Values joined by “and” are separate entries in the source; they are usually repeats but may differ in a detail not shown here. Equal values may be shown once. Records with an inconclusive call do not appear. Active and inactive are the calls of the source. Calls come from the whole dose curve; as a rule, active = well fitted curve in the direction sought with a large enough effect; inconclusive = small, poorly fitted or top-dose-only effect, or another doubt; inactive = no such curve, though single readings can be large or run the other way. % is set by controls: 0 for no effect and ±100 for the full control effect; potency is the fitted concentration of half-maximal effect.", "data": [{"assay": "qHTS Assay for Identifying Gametocytocidal Compounds (AID 743244);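 for max response: actives lower the fluorescent signal which means gametocytes are killed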", "conditions": "P. falciparum 3D7 stage III-V gametocytes, alamarBlue, 72 h; max response: hits give low values", "outline": "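Fluorescence at Ex 525/Em 598 nm, recorded 24 h after alamarBlue addition, reports residual metabolic activity of 3D7 gametocytes (stages III–V) following 72 h compound exposure at 37 °C, 5% CO2.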", "values": [{"smiles": "O=c1[nH]c(=O)n([C@H]2C[C@H](O)[C@@H](CO)O2)cc1C(F)(F)F", "max response": "15% (inactive)"}, {"smiles": "COc1cccc(OC)c1C(=O)N[C@@H]1C(=O)N2[C@@H]1SC(C)(C)[C@@H]2C(=O)O", "max response": "-0.927% (inactive)"}, {"smiles": "COc1cc(/C=C/C(=O)O[C@H]2CC[C@]34C[C@]35CC[C@]3(C)[C@@H]([C@H](C)CCC=C(C)C)CC[C@@]3(C)[C@@H]5CC[C@H]4C2(C)C)ccc1O", "max response": "-6.26% (inactive) and 0.13% (inactive)"}, {"smiles": "COc1c2occc2c(OC)c2c(=O)cc(C)oc12", "max response": "22.1% (inactive)"}, {"smiles": "CCOC(=O)COc1ccc2c(C)c(CCN(CC)CC)c(=O)oc2c1Cl", "max response": "-0.591% (inactive)"}, {"smiles": "CC(=O)Nc1c(I)cc(I)c(C(=O)O)c1I", "max response": "44.8% (inactive)"}, {"smiles": "O=C(O)CNC(=O)c1ccccc1", "max response": "1.04% (inactive)"}, {"smiles": "CC(=O)c1ccc2c(c1)N(CCCN1CCC(CCO)CC1)c1ccccc1S2", "max response": "-4.88% (inactive)"}, {"smiles": "CO/N=C1\\CN(c2nc3c(cc2F)c(=O)c(C(=O)O)cn3C2CC2)CC1CN", "note": "(centres undefined)", "max response": "-1.09% (inactive)"}, {"smiles": "CCN(CCCc1ccccc1)CCCc1ccccc1", "max response": "0.141% (inactive)"}, {"smiles": "NC(=O)C(=O)N/N=C/c1ccc([N+](=O)[O-])o1", "Potency": "17.8 µM (active)"}, {"smiles": "CN1C(CCl)Nc2cc(Cl)c(S(N)(=O)=O)cc2S1(=O)=O", "note": "(centres undefined)", "max response": "12.5% (inactive)"}, {"smiles": "Nc1ccc(/C=C/c2ccc(N)cc2S(=O)(=O)O)c(S(=O)(=O)O)c1", "max response": "1.42% (inactive)"}, {"smiles": "CCN1CCC[C@H]1CNC(=O)c1c(OC)ccc(Br)c1OC", "max response": "-8.08% (inactive)"}, {"smiles": "CC1(C)O[C@@H]2[C@@H](CO[C@@]3(COS(N)(=O)=O)OC(C)(C)O[C@@H]23)O1", "max response": "4.37% (inactive)"}, {"smiles": "C[C@]12CCC(=O)C=C1[C@@H]1C[C@@H]1[C@H]1[C@@H]3[C@@H]4C[C@@H]4[C@@]4(CCC(=O)O4)[C@@]3(C)CC[C@@H]12", "max response": "5.27% (inactive)"}, {"smiles": "CCOC(=O)[C@H](CCc1ccccc1)N[C@@H](C)C(=O)N1Cc2ccccc2C[C@H]1C(=O)O", "max response": "4.65% (inactive)"}, {"smiles": "C[C@@H]1C[C@H]2[C@@H]3CCC4=CC(=O)C=C[C@]4(C)[C@@]3(F)[C@@H](O)C[C@]2(C)[C@H]1C(=O)CO", "max response": "9.79% (inactive)"}, {"smiles": "C[C@]12C=CC(=O)C=C1CC[C@@H]1[C@@H]2[C@@H](O)C[C@@]2(C)[C@H]1CC[C@]2(O)C(=O)CO", "max response": "0.844% (inactive)"}, {"smiles": "CCCCC(CC)CN=C(N)NC(N)=NCCCCCCN=C(N)NC(N)=NCC(CC)CCCC", "note": "(centres undefined)", "Potency": "6.31 µM (active)"}, {"smiles": "C[C@H](O)C(=O)Nc1c(I)c(C(=O)NC(CO)CO)c(I)c(C(=O)NC(CO)CO)c1I", "max response": "9.34% (inactive)"}, {"smiles": "CCOc1ccc(NC(=O)CC(C)O)cc1", "note": "(centres undefined)", "max response": "-2.08% (inactive)"}, {"smiles": "CC1(C)OC[C@@H](COC(=O)CCc2ccc(OC[C@@H](O)CNCCNC(=O)N3CCOCC3)cc2)O1", "max response": "-9.37% (inactive) and -4.75% (inactive)"}, {"smiles": "C[C@H](CCC(=O)O)[C@H]1CC[C@H]2[C@@H]3C(=O)C[C@@H]4CC(=O)CC[C@]4(C)[C@H]3CC(=O)[C@]12C", "max response": "6.84% (inactive)"}, {"smiles": "CC1=C(C(=O)O)N2C(=O)[C@@H](NC(=O)[C@H](N)c3ccc(O)cc3)[C@H]2SC1", "max response": "17.2% (inactive)"}, {"smiles": "COc1ccc(/C=C/C(=O)c2ccc(OC)cc2OC)cc1", "max response": "-14.8% (inactive)"}, {"smiles": "O=c1c(-c2ccccc2)c1-c1ccccc1", "Potency": "3.98 µM (active)"}, {"smiles": "C[C@]12CCC(=O)C=C1CC[C@H]1[C@@H]3CC[C@](O)(C(=O)CO)[C@@]3(C)C[C@H](O)[C@@]12F", "max response": "15.9% (inactive) and -1.69% (inactive)"}, {"smiles": "Cc1onc(-c2c(Cl)cccc2Cl)c1C(=O)N[C@@H]1C(=O)N2[C@@H]1SC(C)(C)[C@@H]2C(=O)O", "max response": "-15.6% (inactive)"}, {"smiles": "COc1ccc(C2C(=O)c3ccccc3C2=O)cc1", "max response": "5.04% (inactive)"}, {"smiles": "CC(=O)CC(c1ccc([N+](=O)[O-])cc1)c1c(O)c2ccccc2oc1=O", "note": "(centres undefined)", "max response": "29.4% (inactive)"}, {"smiles": "COC(=O)[C@@H]1CC2=CC(=O)CC[C@]2(C)[C@@]23O[C@@H]2C[C@@]2(C)[C@@H](CC[C@@]24CCC(=O)O4)[C@H]13", "max response": "1.84% (inactive)"}, {"smiles": "COc1ccc(CCN2CCC(Nc3nc4ccccc4n3Cc3ccc(F)cc3)CC2)cc1", "Potency": "3.16 µM (active)"}, {"smiles": "CC(=O)OCC(=O)[C@@]1(OC(C)=O)[C@@H](C)C[C@H]2[C@@H]3C[C@H](F)C4=CC(=O)C=C[C@]4(C)[C@@]3(F)[C@@H](O)C[C@@]21C", "max response": "29% (inactive)"}]}]}
